Measured values published in the supplement of paper PMC8728848.
The entries come from a sample that favours the strongest signals as a whole.

Assays:
Experiment in all cases: glycan array binding signal (z-score within array); higher = stronger binding
Details in all cases: glycan notation: IUPAC condensed, linker removed
[1] = target: Fuc(a1-2)Gal(b1-3)GlcNAc(b1-2)Man(a1-3)[Fuc(a1-2)Gal(b1-3)GlcNAc(b1-2)Man(a1-6)]Man(b1-4)GlcNAc(b1-4)GlcNAc
Summary of the method: (§1)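 Negative Z-scores can be read as non-binding. The Z-score is calculated within each array and then averaged across arrays of one protein sequence at different concentrations or buffers and across linkers. Arrays, 3228 in all, were curated from the Consortium for Functional Glycomics database and kept only where the protein sequence was available.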

[2] = target: Fuc(a1-2)Gal(b1-3)GlcNAc(b1-3)[Neu5Ac(a2-6)Gal(b1-4)GlcNAc(b1-6)]Gal(b1-4)Glc
Summary of the method: as §1

[3] = target: Fuc(a1-2)Gal(b1-4)Fuc(a1-3)]GlcNAc(b1-2)Man(a1-3)[Fuc(a1-2)Gal(b1-4)[Fuc(a1-3)]GlcNAc(b1-2)Man(a1-6)]Man(b1-4)GlcNAc(b1-4)GlcNAc
Summary of the method: as §1

[4] = target: Fuc(a1-2)Gal(b1-4)GlcNAc(b1-3)[Fuc(a1-2)Gal(b1-4)GlcNAc(b1-6)]GalNAc
Summary of the method: as §1

[5] = target: Fuc(a1-2)[Gal(a1-3)]Gal(b1-4)[Fuc(a1-3)]GlcNAc
Summary of the method: as §1

[6] = target: Fuc(a1-2)[GalNAc(a1-3)]Gal(b1-4)GlcNAc(b1-3)Gal(b1-4)GlcNAc
Summary of the method: as §1

[7] = target: Fuc(a1-2)[GalNAc(a1-3)]Gal(b1-4)GlcNAc(b1-3)[Fuc(a1-2)[GalNAc(a1-3)]Gal(b1-4)GlcNAc(b1-6)]GalNAc
Summary of the method: as §1

[8] = target: Fuc(a1-2)[GalNAc(a1-3)]Gal(b1-4)[Fuc(a1-3)]GlcNAc(b1-3)GalNAc
Summary of the method: as §1

[9] = target: Fuc(a1-2)[GalNAc(a1-4)]Gal(b1-4)GlcNAc
Summary of the method: as §1

[10] = target: Fuc(a1-3)[Gal(b1-4)]GlcNAc(b1-2)Man(a1-3)[Fuc(a1-3)[Gal(b1-4)]GlcNAc(b1-2)Man(a1-6)]Man(b1-4)GlcNAc(b1-4)[Fuc(a1-6)]GlcNAc
Summary of the method: as §1

[11] = target: Fuc(a1-3)[Gal(b1-4)]GlcNAc(b1-3)Gal(b1-4)[Fuc(a1-3)]GlcNAc
Summary of the method: as §1

[12] = target: Gal(a1-3)Gal(b1-3)GlcNAc(b1-3)GalNAc
Summary of the method: as §1

[13] = target: Gal(b1-3)GlcNAc(a1-3)Gal(b1-4)GlcNAc
Summary of the method: as §1

[14] = target: Gal(b1-3)GlcNAc(b1-6)[Gal(b1-3)]GalNAc
Summary of the method: as §1

[15] = target: Gal(b1-3)[Fuc(a1-4)]GlcNAc(b1-2)Man(a1-3)[Gal(b1-3)[Fuc(a1-4)]GlcNAc(b1-2)Man(a1-6)]Man(b1-4)GlcNAc(b1-4)[Fuc(a1-6)]GlcNAc
Summary of the method: as §1

[16] = target: Gal(b1-4)GlcNAc(b1-2)Man(a1-3)[GlcNAc(b1-4)][Gal(b1-4)GlcNAc(b1-2)Man(a1-6)]Man(b1-4)GlcNAc(b1-4)GlcNAc
Summary of the method: as §1

[17] = target: Gal(b1-4)GlcNAc(b1-3)Gal(b1-4)GlcNAc(b1-2)Man(a1-3)[Gal(b1-4)GlcNAc(b1-3)Gal(b1-4)GlcNAc(b1-2)Man(a1-6)]Man(b1-4)GlcNAc(b1-4)GlcNAc
Summary of the method: as §1

[18] = target: Gal(b1-4)GlcNAc(b1-3)Gal(b1-4)GlcNAc(b1-3)GalNAc
Summary of the method: as §1

[19] = target: Gal(b1-4)GlcNAc(b1-3)Gal(b1-4)GlcNAc(b1-3)[Gal(b1-4)GlcNAc(b1-3)Gal(b1-4)GlcNAc(b1-6)]GalNAc
Summary of the method: as §1

[20] = target: Gal3S(b1-3)[Fuc(a1-4)]GlcNAc
Summary of the method: as §1

[21] = target: Gal3S(b1-4)Glc
Summary of the method: as §1

[22] = target: Gal3S4S(b1-4)GlcNAc
Summary of the method: as §1

[23] = target: Gal6S(b1-4)GlcNAc6S
Summary of the method: as §1

[24] = target: GalNAc(a1-3)GalNAc
Summary of the method: as §1

[25] = target: GalNAc(a1-3)GalNAc(b1-3)Gal(a1-4)Gal(b1-4)Glc
Summary of the method: as §1

[26] = target: GalNAc(b1-3)Gal
Summary of the method: as §1

[27] = target: GalNAc3S(b1-4)GlcNAc
Summary of the method: as §1

[28] = target: GlcNAc(b1-3)Gal(b1-4)GlcNAc(b1-2)Man(a1-3)[GlcNAc(b1-3)Gal(b1-4)GlcNAc(b1-2)Man(a1-6)]Man(b1-4)GlcNAc(b1-4)GlcNAc
Summary of the method: as §1

[29] = target: GlcNAc(b1-3)Gal(b1-4)GlcNAc(b1-3)Gal(b1-4)GlcNAc(b1-3)Gal(b1-4)GlcNAc(b1-2)Man(a1-3)[GlcNAc(b1-3)Gal(b1-4)GlcNAc(b1-3)Gal(b1-4)GlcNAc(b1-3)Gal(b1-4)GlcNAc(b1-2)Man(a1-6)]Man(b1-4)GlcNAc(b1-4)[Fuc(a1-6)]GlcNAc
Summary of the method: as §1

[30] = target: GlcNAc(b1-3)Gal(b1-4)GlcNAc(b1-6)[GlcNAc(b1-3)Gal(b1-3)]GalNAc
Summary of the method: as §1

[31] = target: GlcNAc(b1-3)[GlcNAc(b1-4)][GlcNAc(b1-6)]GlcNAc
Summary of the method: as §1

[32] = target: GlcNAc(b1-4)GlcNAc(b1-4)GlcNAc(b1-4)GlcNAc(b1-4)GlcNAc
Summary of the method: as §1

[33] = target: GlcNAc(b1-4)GlcNAc(b1-4)GlcNAc(b1-4)GlcNAc(b1-4)GlcNAc(b1-4)GlcNAc
Summary of the method: as §1

[34] = target: Man(a1-3)[Man(a1-6)]Man(a1-6)[Man(a1-2)Man(a1-3)]Man(b1-4)GlcNAc(b1-4)GlcNAc
Summary of the method: as §1

[35] = target: Man(a1-3)[Man(a1-6)]Man(b1-4)GlcNAc(b1-4)[Fuc(a1-6)]GlcNAc
Summary of the method: as §1

[36] = target: MurNAc(b1-4)GlcNAc
Summary of the method: as §1

[37] = target: Neu5Ac(a2-3)Gal(b1-3)GalNAc(b1-4)[Neu5Ac(a2-8)Neu5Ac(a2-3)]Gal(b1-4)Glc
Summary of the method: as §1

[38] = target: Neu5Ac(a2-3)Gal(b1-3)GlcNAc(b1-3)Gal(b1-3)GlcNAc
Summary of the method: as §1

[39] = target: Neu5Ac(a2-3)Gal(b1-4)GlcNAc(b1-3)Gal(b1-3)GlcNAc
Summary of the method: as §1

[40] = target: Neu5Ac(a2-3)Gal(b1-4)GlcNAc(b1-3)Gal(b1-4)GlcNAc(b1-2)Man(a1-3)[Neu5Ac(a2-3)Gal(b1-4)GlcNAc(b1-3)Gal(b1-4)GlcNAc(b1-2)Man(a1-6)]Man(b1-4)GlcNAc(b1-4)GlcNAc
Summary of the method: as §1

[41] = target: Neu5Ac(a2-3)Gal(b1-4)GlcNAc(b1-3)Gal(b1-4)GlcNAc(b1-3)Gal(b1-4)GlcNAc(b1-2)Man(a1-3)[Neu5Ac(a2-3)Gal(b1-4)GlcNAc(b1-3)Gal(b1-4)GlcNAc(b1-3)Gal(b1-4)GlcNAc(b1-2)Man(a1-6)]GalNAc
Summary of the method: as §1

[42] = target: Neu5Ac(a2-3)[GalNAc(b1-4)]Gal(b1-4)GlcNAc
Summary of the method: as §1

[43] = target: Neu5Ac(a2-3)[Neu5Ac(a2-6)]GalNAc
Summary of the method: as §1

[44] = target: Neu5Ac(a2-6)Gal(b1-4)GlcNAc
Summary of the method: as §1

[45] = target: Neu5Ac(a2-6)Gal(b1-4)GlcNAc(b1-3)Gal(b1-4)GlcNAc(b1-3)[Neu5Ac(a2-6)Gal(b1-4)GlcNAc(b1-3)Gal(b1-4)GlcNAc(b1-6)]GalNAc
Summary of the method: as §1

[46] = target: Neu5Ac(a2-6)GalNAc
Summary of the method: as §1

[47] = target: Neu5Ac(a2-8)Neu5Ac(a2-3)Gal(b1-3)GalNAc(b1-4)[Neu5Ac(a2-3)]Gal(b1-4)Glc
Summary of the method: as §1

[48] = target: Neu5Ac(a2-8)Neu5Ac(a2-8)Neu5Ac(a2-3)[Gal(b1-3)GalNAc(b1-4)]Gal(b1-4)Glc
Summary of the method: as §1

[49] = target: Neu5Ac(a2-8)Neu5Ac(a2-8)Neu5Ac(a2-3)[GalNAc(b1-4)]Gal(b1-4)Glc
Summary of the method: as §1

[50] = target: Neu5Ac(b2-6)GalNAc
Summary of the method: as §1

[51] = target: Neu5Ac9Ac(a2-3)Gal(b1-3)GlcNAc
Summary of the method: as §1

[52] = target: Neu5Gc(a2-3)Gal(b1-4)GlcNAc(b1-3)Gal(b1-4)GlcNAc(b1-2)Man(a1-3)[Neu5Gc(a2-3)Gal(b1-4)GlcNAc(b1-3)Gal(b1-4)GlcNAc(b1-2)Man(a1-6)]Man(b1-4)GlcNAc(b1-4)GlcNAc
Summary of the method: as §1

[53] = target: Neu5Gc(a2-3)Gal(b1-4)[Fuc(a1-3)]GlcNAc
Summary of the method: as §1

[54] = target: Neu5Gc(a2-8)Neu5Gc(a2-3)Gal(b1-4)GlcNAc(b1-3)Gal(b1-4)GlcNAc
Summary of the method: as §1

B1: LFA (Limax flavus) (protein)
chain: MSVLFLAASFLLLASFELVAAQGCPRQDPGDWIVIQRRLNADVNFYRGWADYKHGFGDLRCNFWLGNEKIHQLTSHGRYKLRVEFTFNNKSYFAEYSTFKILGEADKYKLQVGGYSGNAGDALTFHNGMAFSTNDRDNDADSIDCAKVYHGAWWYKTCHESNLNGKWGSKKYGEGLNWKAKTTFTATATSSLLKIKALK
[1]
  glycan array binding signal (z-score): 0.702
[2]
  glycan array binding signal (z-score): -0.319
[3]
  glycan array binding signal (z-score): 1.54
[4]
  glycan array binding signal (z-score): -0.186
[5]
  glycan array binding signal (z-score): -0.137
[6]
  glycan array binding signal (z-score): -0.192
[7]
  glycan array binding signal (z-score): -0.241
[8]
  glycan array binding signal (z-score): -0.214
[9]
  glycan array binding signal (z-score): 3.52
[10]
  glycan array binding signal (z-score): -0.15
[11]
  glycan array binding signal (z-score): -0.217
[12]
  glycan array binding signal (z-score): 0.016
[13]
  glycan array binding signal (z-score): -0.103
[14]
  glycan array binding signal (z-score): -0.21
[15]
  glycan array binding signal (z-score): 0.669
[16]
  glycan array binding signal (z-score): 0.181
[17]
  glycan array binding signal (z-score): 2.97
[18]
  glycan array binding signal (z-score): 2.68
[19]
  glycan array binding signal (z-score): 2.39
[20]
  glycan array binding signal (z-score): -0.306
[21]
  glycan array binding signal (z-score): -0.271
[22]
  glycan array binding signal (z-score): -0.218
[23]
  glycan array binding signal (z-score): -0.066
[24]
  glycan array binding signal (z-score): 3.66
[25]
  glycan array binding signal (z-score): 13.1
[26]
  glycan array binding signal (z-score): -0.195
[27]
  glycan array binding signal (z-score): -0.277
[28]
  glycan array binding signal (z-score): -0.217
[29]
  glycan array binding signal (z-score): 0.314
[30]
  glycan array binding signal (z-score): -0.285
[31]
  glycan array binding signal (z-score): -0.405
[32]
  glycan array binding signal (z-score): 2.87
[33]
  glycan array binding signal (z-score): 5.81
[34]
  glycan array binding signal (z-score): 3.26
[35]
  glycan array binding signal (z-score): 0.24
[36]
  glycan array binding signal (z-score): -0.363
[37]
  glycan array binding signal (z-score): -0.184
[38]
  glycan array binding signal (z-score): -0.139
[39]
  glycan array binding signal (z-score): -0.206
[40]
  glycan array binding signal (z-score): 2.77
[41]
  glycan array binding signal (z-score): 4.29
[42]
  glycan array binding signal (z-score): 0.019
[43]
  glycan array binding signal (z-score): 1.01
[44]
  glycan array binding signal (z-score): -0.176
[45]
  glycan array binding signal (z-score): 2.5
[46]
  glycan array binding signal (z-score): -0.345
[47]
  glycan array binding signal (z-score): -0.229
[48]
  glycan array binding signal (z-score): -0.353
[49]
  glycan array binding signal (z-score): 0.236
[50]
  glycan array binding signal (z-score): -0.284
[51]
  glycan array binding signal (z-score): -0.339
[52]
  glycan array binding signal (z-score): -0.166
[53]
  glycan array binding signal (z-score): -0.306
[54]
  glycan array binding signal (z-score): -0.237
